# ± gives the standard deviation of the averaged measurements. Whole data set: some 33,000 sequences, median “E-score (rank enrichment, -0.5 to 0.5)” near -0.0068, cut for the highest 2% near 0.24. The full list was thinned out, with the highest values kept by preference.
# Tested on: muMax20 (Max(13-93) K31hArg/K57hArg, M65Nle)
# Assay: PBM 8-mer E-score (E-score (rank enrichment, -0.5 to 0.5)); higher = stronger preferential binding
# Description: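 Protein binding microarray (universal PBM chip covering all 10-mers in fixed probe flanks) with chemically synthesized human Max(13-93) bHLH-LZ analogs (not full-length Max) bearing noncanonical residues (hArg, Tha, Aib, Nle at 65) and aromatic Cys staples. Read-out per 8-mer (and its reverse complement): E-score (rank-based enrichment, -0.5 to 0.5) and Z-score of median probe intensity.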
row,Sequence,PBM 8-mer E-score
1,GGAGAAGA,0.084 ± 0.0044
2,ACTCTGAG,-0.217 ± 0.068
3,AGACATAG,-0.014 ± 0.18
4,CATGCATC,0.0441 ± 0.017
5,AATACACT,0.188 ± 0.042
6,CCAAAACA,0.231 ± 0.1
7,ACATGCTC,0.237 ± 0.091
8,AATTATTC,0.101 ± 0.071
9,GGAACAAA,0.171 ± 0.014
10,ATAATATC,0.257 ± 0.035
11,AGCATTAA,0.232 ± 0.0024
12,CTCGTCCA,-0.0336 ± 0.048
13,AAGACACG,0.293 ± 0.005
14,AGCACGTC,-0.139 ± 0.096
15,CAAGGATA,0.00143 ± 0.082
16,GGAGCTAA,-0.194 ± 0.096
17,CCGTAAAG,0.104 ± 0.11
18,ACATATGG,0.12 ± 0.078
19,CATACATA,0.163 ± 0.068
20,CCTCCGGC,-0.116 ± 0.096
21,CATGTGTA,0.332 ± 0.054
22,GGAATTAA,0.1996 ± 0.0018
23,ACAGAATG,0.088 ± 0.021

row,Sequence,PBM 8-mer E-score
1,AATGCATG,0.237 ± 0.073
2,GTAATAAA,0.154 ± 0.041
3,ATAACGTC,0.121 ± 0.0034
4,AAATATTG,0.138 ± 0.0027
5,TCCGCACA,-0.187 ± 0.04
6,AAACTAAC,0.121 ± 0.026
7,CTAAAGTC,-0.208 ± 0.11
8,CGAATATC,-0.0375 ± 0.072
9,AAATTATA,0.173 ± 0.054
10,AACTTGAT,0.198 ± 0.024
11,AAGTGGAT,0.00777 ± 0.081
12,CTCTGCTA,-0.193 ± 0.028
13,CAAAACGA,0.0111 ± 0.00023
14,CTACTTAA,0.09273 ± 0.00059
15,ATAGAGCA,-0.146 ± 0.024
16,GTTTTCGA,-0.0225 ± 0.1
17,CATGTCTC,0.256 ± 0.015
18,CCTTATTA,0.28 ± 0.04
19,ATCCTGAC,-0.115 ± 0.039
20,CATCCATC,0.0727 ± 0.029
21,AATCACAG,-0.113 ± 0.046
22,GAACGTGA,-0.00796 ± 0.078
23,CCCCCGAC,-0.232 ± 0.054

row,Sequence,PBM 8-mer E-score
1,CTTAGTTA,0.0136 ± 0.12
2,CTATTAGA,-0.0357 ± 0.074
3,ATATTAGA,0.302 ± 0.026
4,ACTAGAGG,0.113 ± 0.047
5,ATGCAACA,0.211 ± 0.041
6,AGTGTAGG,0.0989 ± 0.087
7,GCGGCATA,-0.00641 ± 0.021
8,AGGAAGTG,-0.0996 ± 0.0079
9,ATTCACAA,0.247 ± 0.032
10,AAGTATAT,0.183 ± 0.0083
11,AATGCATC,0.129 ± 0.082
12,ATAATACA,0.281 ± 0.027
13,AAAAACAC,0.283 ± 0.042
14,ACATGAAT,0.24 ± 0.04
15,AAGTCACG,0.0988 ± 0.052
16,ACCACCGG,-0.2177 ± 0.00071
17,AGTTCACC,-0.068 ± 0.0075
18,ACTACACA,0.315 ± 0.053
19,ATAACTAT,0.241 ± 0.0068
20,TGAGCGCA,-0.0144 ± 0.0021
21,ATGCCTGG,-0.0874 ± 0.034
22,AAAGATCG,-0.152 ± 0.035
23,GCCAATTA,-0.00292 ± 0.022

row,Sequence,PBM 8-mer E-score
1,CCTCAGTA,-0.184 ± 0.019
2,CTTATTTC,0.24 ± 0.14
3,AAAACATA,0.165 ± 0.084
4,ATCCAGAT,0.0236 ± 0.27
5,ATACAAAG,0.136 ± 0.09
6,CTTATATC,0.137 ± 0.08
7,AATTAGCA,0.159 ± 0.046
8,AGTGTGAA,0.254 ± 0.011
9,GGAATATA,0.0712 ± 0.077
10,AGCACATC,-0.0692 ± 0.013
11,CGTAACTC,-0.0982 ± 0.11
12,ATAATTAA,0.175 ± 0.05
13,CGCTCGAA,-0.156 ± 0.0039
14,AGTATCTA,0.344 ± 0.011
15,ACAACAAC,0.125 ± 0.024
16,CGCAGGGA,-0.135 ± 0.074
17,AAAGACGG,0.0825 ± 0.019
18,TAAGAACA,0.239 ± 0.0029
19,AGAATCGA,-0.018 ± 0.077
20,GTTATATA,0.25 ± 0.023
21,GCTGATTA,0.292 ± 0.073
22,ATCAATTA,0.229 ± 0.068
23,ACGCTCTA,0.000195 ± 0.019

row,Sequence,PBM 8-mer E-score
1,TATGGAAA,0.148 ± 0.034
2,CCGAAAGG,-0.0656 ± 0.13
3,ACACGCGA,0.15 ± 0.0033
4,CATATGAA,0.0777 ± 0.049
5,TCTAAACA,0.16 ± 0.033
6,AAAGATGT,0.203 ± 0.0026
7,GCGTGCAA,0.0854 ± 0.022
8,ATACCCGC,0.07 ± 0.0011
9,GGTGCAAA,0.0271 ± 0.074
10,CCCGGCTC,-0.299 ± 0.021
11,GCGTATTA,0.117 ± 0.082
12,ATTATAAA,0.296 ± 0.053
13,AATATAAG,0.207 ± 0.045
14,GTCATACA,0.118 ± 0.021
15,CAACCGAC,0.0428 ± 0.061
16,AACAATAA,0.247 ± 0.0054
17,ACATGTCC,0.132 ± 0.091
18,GCAAATCA,-0.0323 ± 0.096
19,AAGGCCGG,-0.243 ± 0.084
